About 83,000 compounds went through this panel and 20% of them were active in at least one assay; those are over-represented in the sample as a whole.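 Note: values are percent growth. 100 is the growth of untreated cells, values between 100 and 0 indicate rising inhibition; between -100 and 0 indicates cell death.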 Unmarked numbers belong to inactive results. Calls of active or inactive are those of the source. Rule for the calls: active = growth percent below 10; inactive = the rest.
Key:
Assay in all cases: NCI-60 one-dose screen, 48 h (100 = growth as untreated, 0 = no growth, -100 = all killed)
Details in all cases: 10 µM unless noted
[1] = system: SK-MEL-2 melanoma
[2] = system: EKVX NSCLC
[3] = system: SN12C renal
[4] = system: UO-31 renal
[5] = system: TK-10 renal
[6] = system: ACHN renal
[7] = system: CAKI-1 renal
[8] = system: A498 renal
[9] = system: CCRF-CEM leukemia
[10] = system: MOLT-4 leukemia
[11] = system: SR leukemia
[12] = system: OVCAR-8 ovarian
[13] = system: OVCAR-5 ovarian
[14] = system: OVCAR-4 ovarian
[15] = system: SK-OV-3 ovarian
[16] = system: IGROV1 ovarian
[17] = system: OVCAR-3 ovarian
[18] = system: HS 578T breast
[19] = system: NCI/ADR-RES ovarian
[20] = system: RPMI-8226 leukemia

SMILES	growth [1]	growth [2]	growth [3]	growth [4]	growth [5]	growth [6]	growth [7]	growth [8]	growth [9]	growth [10]	growth [11]	growth [12]	growth [13]	growth [14]	growth [15]	growth [16]	growth [17]	growth [18]	growth [19]	growth [20]
C#CCOc1ccc2ncnc(Nc3cccc(CNC(=O)C=C)c3)c2c1	104% [8.25 µM]	98.6% [8.25 µM]	95.5% [8.25 µM]	82.3% [8.25 µM]	91.5% [8.25 µM]	95.8% [8.25 µM]	96.3% [8.25 µM]	58.8% [8.25 µM]	111% [8.25 µM]	100% [8.25 µM]	103% [8.25 µM]	95.8% [8.25 µM]	100% [8.25 µM]	92.5% [8.25 µM]	107% [8.25 µM]	88.8% [8.25 µM]	104% [8.25 µM]	91.9% [8.25 µM]	107% [8.25 µM]	
CC(C)(C)CC(C)(C)c1ccc(OCCOCC[N+](C)(C)Cc2ccccc2)cc1	-69.4% (active)	22.3%	-29.2% (active)	86.1%	-0.335% (active)	73.2%	97.3%	17.7%	-25.8% (active)	-20% (active)	-50.8% (active)	-65.7% (active)	29.6%	-16% (active)		-45.9% (active)	-35% (active)	26.1%	112%	-60.3% (active)
Cc1cn2c(/C=C3/C(=O)Nc4c3ccc3ccccc43)c(C(F)(F)F)nc2s1	20%	44.4%	38.2%	34.7%	36.3%	48.5%	34.3%	0.919% (active)	16.4%	35.1%	8.46% (active)	27.7%	43.4%	51.3%		42.1%	-1.83% (active)		5.22% (active)	14.7%
COC(=O)c1ccc(Cn2cnc3c(N)ncnc32)cc1	90.8%	102%	102%	89.9%	86.3%	101%	103%	104%	102%	93.2%	104%	112%	115%		107%	126%	118%	95.4%	110%	
O=C1CC[C@H](c2ccc(O)c3c2C(=O)[C@@H]2O[C@@H]2C3=O)c2cccc(O)c21	69.5%	102%	54.6%	-77.4% (active)	3.89% (active)	-42% (active)	2.61% (active)	85%	-2.85% (active)	45.1%	2.02% (active)	43.5%	99.6%	72.4%		90%	-9.05% (active)	98.4%	90%	-3.81% (active)
COc1ccc2nc(NC(=O)CSc3nnc4n3S(=O)(=O)c3ccccc3N4c3ccccc3)sc2c1	87.9%	94.4%	107%	-39.9% (active)	103%	92.8%	-0.617% (active)	121%	-19.7% (active)	6.47% (active)	66.6%	51.2%		91.8%	100%	27.7%	104%		93.5%	66.8%
CCCCC/C(C=C(C#N)C#N)=C/c1ccccc1	82.4%	106%	81.1%	34.7%	105%	41.6%	81.4%	112%	13.9%	13.4%	7.75% (active)	12.3%	113%	86.4%					65%	-14.1% (active)
CCc1nnc(CNc2ccc(Cl)cc2)o1	90.6%	91.3%	95.8%	73.7%	114%	86.8%	89.9%	106%	114%	89.7%	88.6%	109%		99.2%	88.5%	105%	99.9%	102%	97.8%	103%
NC(=O)c1cc(Cl)ccc1NC(=O)/C=C/c1ccccc1	57.7%	41%	49%	41.3%	45.1%	59.8%	56.5%	54.1%	3.8% (active)	28.4%	-34.1% (active)	51.2%		40.7%	3.73% (active)	88.6%	-30.3% (active)	7.85% (active)	10.8%	12.8%
CN(C)S(=O)(=O)c1ccc(S(=O)(=O)Nc2cccc(Cl)c2N2CCCCC2)cc1	73.8%	68.2%	83%	72.7%	102%	75.3%	31.6%	103%	75%	68.9%		92%	89.4%	68.2%	98.3%	82.5%	90.6%	91.8%	76.6%	48%
O=C(Nc1ccccc1Cl)c1ccc(NC2=C(Cl)C(=O)N(C3CCCCC3)C2=O)cc1	104% [30 µM]	98.5% [30 µM]	97.6% [30 µM]	75.8% [30 µM]	88.5% [30 µM]	78.9% [30 µM]	20.5% [30 µM]	123% [30 µM]	39.6% [30 µM]	40.8% [30 µM]	-22.2% [30 µM] (active)	28.9% [30 µM]		68.9% [30 µM]	109% [30 µM]	78.2% [30 µM]	15.9% [30 µM]	-0.344% [30 µM] (active)	78.4% [30 µM]	23.6% [30 µM]
COc1ccc(C2CC(c3ccc4ccccc4c3)=NN2/C=C2\SC(=S)N(NC(=O)Cc3ccccc3Nc3c(Cl)cccc3Cl)C2=O)cc1 (stereo not drawn)	38.8%	40.2%	31.7%	11.8%	48.7%	47.4%	31.5%	-0.474% (active)	6.24% (active)	13.9%	20.8%	34.6%	56.8%	70%	41.9%	33.1%	2.15% (active)	13.3%	9.39% (active)	
C=C(C)[C@@H]1CC[C@]2(C(=O)OC)CC[C@]3(C)[C@H](CC[C@@H]4[C@@]5(C)C/C(=C/c6cccc(I)c6)C(=O)C(C)(C)[C@@H]5CC[C@]43C)[C@@H]12	103%	94.6%	101%	85.2%	101%	90.8%	82%	116%	97.9%	95.8%		101%	98.7%	107%	93.9%	103%	119%	88%	94.1%	95.7%
O=C1c2cc3c(cc2-c2c1c1ccc(F)cc1c(=O)n2CCCNCCO)OCO3	-46.1% (active)	-14% (active)	-60.4% (active)	-72.2% (active)	-18.9% (active)	-52.7% (active)	-7.53% (active)	-95.9% (active)	0.848% (active)	-25% (active)	-25.7% (active)	-33% (active)		-76.9% (active)	-33.7% (active)	-5.09% (active)	-28.1% (active)	3.15% (active)	-13.8% (active)	-12.5% (active)
O=C1Nc2c(ccc(Cl)c2Cl)/C1=C\c1cc(C(F)(F)F)cc(C(F)(F)F)c1	38.4%	26.9%	14.2%	16.6%	26%	8.13% (active)	8.62% (active)	-23.7% (active)	30.8%	-14.2% (active)	-41.1% (active)	27.1%		9.67% (active)	59.9%	3.13% (active)	-34.2% (active)	-37.6% (active)	8.35% (active)	25.6%
C=CC(=O)Nc1cccc(-c2nc(SC)nc(NCCN3CCOCC3)c2C#N)c1	82.6%	86.5%	81.2%	61.4%	134%	80.8%	86.2%	78.3%	95.6%	75.9%		83.1%	107%	90.6%	108%	90.4%	97.8%	82.6%	95%	81.4%

From PubChem BioAssay (NCI)
